Experimental data: ChEMBL document CHEMBL3433997, “St. Jude Leishmania screening dataset” (2016)

What was measured:
Assay type in all cases: functional
[1] = target: Solute carrier family 2, facilitated glucose transporter member 1 (Homo sapiens) (UniProt P11166); assay: ST_JUDE_LEISH: Cytotoxicity at 2uM final concentration against transgenic Leishmania Mexicana promastigotes LmGLUT1 that are glucose transport deficient and complemented with the human glucose transporter GLUT1. Activity is measured by DNA content using SYBR green in vitro
Sequence of Solute carrier family 2, facilitated glucose transporter member 1 (Homo sapiens) (P11166 whole entry): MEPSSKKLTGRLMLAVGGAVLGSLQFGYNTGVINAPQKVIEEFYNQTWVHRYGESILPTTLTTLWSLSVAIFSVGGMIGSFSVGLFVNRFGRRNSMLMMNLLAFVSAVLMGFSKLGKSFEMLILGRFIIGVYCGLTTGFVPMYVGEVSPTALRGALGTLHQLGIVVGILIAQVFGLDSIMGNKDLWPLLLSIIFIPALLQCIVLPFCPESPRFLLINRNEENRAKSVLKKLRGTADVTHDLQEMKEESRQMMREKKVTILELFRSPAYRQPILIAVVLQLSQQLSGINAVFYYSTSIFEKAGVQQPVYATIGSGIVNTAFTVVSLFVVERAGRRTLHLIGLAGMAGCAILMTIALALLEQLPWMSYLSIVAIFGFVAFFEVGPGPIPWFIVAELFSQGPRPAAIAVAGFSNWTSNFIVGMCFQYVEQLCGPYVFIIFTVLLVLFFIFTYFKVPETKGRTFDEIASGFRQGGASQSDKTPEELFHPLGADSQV

[2] = target: Hexose transporter 1 (Plasmodium falciparum) (UniProt O97467); assay: ST_JUDE_LEISH: Cytotoxicity at 2uM final concentration against transgenic Leishmania Mexicana promastigotes LmPfHT that are glucose transport deficient and complemented with the Plasmodium falciparum hexose transporter. Activity is measured by DNA content using SYBR green in vitro
[3] = target: Glucose transporter (Leishmania mexicana) (UniProt O61059); assay: ST_JUDE_LEISH: Cytotoxicity at 2uM final concentration against transgenic Leishmania Mexicana promastigotes LmGT2 that are glucose transport deficient and complemented with the L. Mexicana glucose transporter 2. Activity is measured by DNA content using SYBR green in vitro

Row | Structure (SMILES) | inhibition [1] | inhibition [2] | inhibition [3]
1 | O=C(C=Cc1ccc(F)cc1)N1CCN(S(=O)(=O)c2ccc(Cl)cc2)CC1 | 0.4% | -1.62% | 4.67%
2 | O=C(/C=C/c1ccc(Cl)c(Cl)c1)NCCCCCN1CCC(c2n[nH]c(-c3ccccc3)c2Br)CC1 | 1.29% | -2.38% | 0.22%
3 | Cc1cc(NCCC(=O)NCc2cccc(F)c2)nc(Nc2ccccc2)n1 | 8.44% | 7.08% | -6.28%
4 | CCCc1cc(Cc2cnc(N)nc2N)cc(OCCCCCC(=O)O)c1OC | 1.55% | 0.18% | 0.67%
5 | OC(c1ccc2ccccc2c1)C1CN(CCc2ccccc2)CCC1(O)c1ccccc1 (configuration not stated) | 0.49% | -3.49% | 0.03%
6 | Cc1nc(NC2=NCN(CCCN3CCOCC3)CN2)nc2c(C)cccc12 | 8.37% | 17.2% | 11%
7 | N=C(Cc1ccc(Cl)cc1)NCCN1CCCCCC1 | 5.13% | 7.11% | 6.19%
8 | c1cncc(CCNCc2cccc(-c3ccc(-c4nc5ccccc5[nH]4)s3)c2)c1 | 7.99% | 7.19% | 4.65%
9 | Cc1cc(N2CCCC2)nc(NC(=N)Nc2cccc(C(F)(F)F)c2)n1 | 6.6% | 7.28% | 2.22%
10 | O=C(NC1CCC(CCN2Cc3cccc(F)c3C2)CC1)c1cccc(-c2cccnc2)c1 (configuration not stated) | 0.7% | 1.22% | -1.89%
11 | CC(C)(CNCCOc1ccc(Cl)cc1)c1nc(-c2ccnc(N)n2)c(-c2ccc(Cl)c(O)c2)[nH]1 | 2% | 1.8% | 0.27%
12 | Cn1c(NCc2cc(F)cc3c2OCOC3)nc2cc(Nc3ccnc(Nc4cccc(CS(C)(=O)=O)c4)n3)ccc21 | -1.66% | 1.11% | 1.18%
13 | FC(F)(F)COc1ccc2ccccc2c1CCNCCCCNCCc1c(OCC(F)(F)F)ccc2ccccc12 | 105% | 103% | 107%
14 | Cc1cc(C(=O)CN2C(=O)NC(C)(c3ccc4ccccc4c3)C2=O)c(C)n1Cc1ccco1 (configuration not stated) | -0.27% | -1.11% | -4.18%
15 | CCN(CC)C(=O)C1CCCN(C(=O)Nc2cc(C(F)(F)F)cc(C(F)(F)F)c2)C1 (configuration not stated) | 0.66% | 0.55% | -2.05%
16 | COc1ccc2nccc([C@@H](O)CN3CCC(NCc4cc5ccccn5n4)CC3)c2c1 | 4.35% | 4.49% | 4.75%
17 | COc1ccc(NC(=O)CCNc2cc(C)nc(NCc3cccc(C)c3)n2)cc1 | -0.09% | 0.43% | -1.14%
18 | CCc1ccc(NC(=O)C=NNC(=N)N)cc1 | 1.51% | 1.46% | 1.17%
19 | CC(C)CCN1CCC(Oc2cccc(NC(=O)c3ccc(C(F)(F)F)cc3)c2)CC1 | 1.54% | -0.13% | 1.09%
